Experimental data published in the supplement of paper PMC3342239.
Structures can show the parent of a compound that is named as a salt.

The compounds below were run on Saccharomyces cerevisiae (assay: fraction of cells in G1 phase (DNA content, flow cytometry); higher = more cells with unreplicated DNA (G1 delay)). Conditions: temperature: 30 C; YPD; JTY2953 pdr5 snq2 (sensitized); drug added to: cultures diluted from stationary phase; 6-7 h.
Outline: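 S. cerevisiae in YPD at 30°C was dosed with library drugs, using a final 20 µg/ml for sensitized JTY2953 diluted 1∶200 from overnight and fixed at 6–7 h, or dosing dividing JTY2953 (fixed at 6 h) and BY4741 (fixed at 4.33 h). Ethanol-fixed, SYTOX Green-stained cells were read by flow cytometry (10,000 events). The G1 fraction is taken as the Dean-Jett-Fox G1 peak area divided by the G1 and G2/M areas combined.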

Structure (SMILES)	fraction of cells in G1 phase
CC(C)(CO)[C@@H](O)C(=O)NCCC(=O)O [Pantothenic acid] (91.2244 µM)	0.484
C=C(CC)C(=O)c1ccc(OCC(=O)O)c(Cl)c1Cl [Ethacrynic acid] (65.9752 µM)	0.513
CN(C)CCC(c1ccc(Cl)cc1)c1ccccn1 (centres undefined) [Chlorpheniramine maleate] (72.7812 µM)	0.452
CC(C)NCC(O)c1ccc(NS(C)(=O)=O)cc1 (centres undefined) [Sotalol HCl] (73.4298 µM)	0.535
Nc1nc(Cl)nc2c1ncn2[C@@H]1O[C@H](CO)[C@@H](O)[C@@H]1F [Clofarabine] (65.8583 µM)	0.465
CC(=O)CCCCn1c(=O)c2c(ncn2C)n(C)c1=O [Pentoxifylline] (71.8614 µM)	0.487
Cn1ccnc1S [Methimazole] (175.178 µM)	0.473
CC(=O)Nc1ccc(CC(=O)O)cc1 [Actarit] (103.52 µM)	0.521
Cc1ccc(-c2ncc(Cl)cc2-c2ccc(S(C)(=O)=O)cc2)cn1 [Etoricoxib] (55.7337 µM)	0.511
CNNCc1ccc(C(=O)NC(C)C)cc1 [Procarbazine HCl] (90.3731 µM)	0.49
Cc1nc2n(c(=O)c1CCN1CCC(c3noc4cc(F)ccc34)CC1)CCCC2 [Risperidone] (48.7216 µM)	0.472
Cn1c(=O)c2[nH]cnc2n(C)c1=O [Aminophylline] (111.008 µM)	0.49
CC1(C)S[C@@H]2[C@H](NC(=O)[C@H](N)c3ccc(O)cc3)C(=O)N2[C@H]1C(=O)O [Amoxicillin] (54.7345 µM)	0.457
COc1cc(CNC(=O)CCCC/C=C/C(C)C)ccc1O [Capsaicin] (65.4834 µM)	0.556
CCOC(=O)C1=C[C@]2(CC)CCCN3CCc4c(n1c1ccccc41)[C@@H]32 [Vinpocetine] (57.0671 µM)	0.439
CN[C@@H]1[C@@H](O[C@H]2O[C@H](CO)[C@@H](N)[C@H](O)[C@H]2O)OC2C[C@@H](N)[C@@H](O[C@H]3[C@H](O)[C@@H](O)[C@H](N)C[C@@H]3N)OC2[C@@H]1O (some centres undefined) [Apramycin] (37.0653 µM)	0.449
CCN1CCN(C(=O)N[C@@H](C(=O)N[C@@H]2C(=O)N3C(C(=O)O)=C(CSc4nnnn4C)CS[C@H]23)c2ccc(O)cc2)C(=O)C1=O [Cefoperazone acid] (30.9752 µM)	0.487
CCCCC[C@H](O)/C=C/[C@H]1[C@H](O)CC(=O)[C@@H]1C/C=C\CCCC(=O)O [Dinoprostone] (56.7416 µM)	0.487
O=C(O)c1ccccc1Nc1cccc(C(F)(F)F)c1 [Flufenamic acid] (71.1145 µM)	0.582
CN1C2CCCC1CC(NC(=O)c1nn(C)c3ccccc13)C2 (centres undefined) [Granisetron] (64.0168 µM)	0.486
Cc1c(-c2cnccn2)ssc1=S [Oltipraz] (88.3617 µM)	0.503
COc1ccccc1OCC(O)CO (centres undefined) [Guaifenesin] (100.898 µM)	0.463
Cc1oncc1C(=O)Nc1ccc(C(F)(F)F)cc1 [Leflunomide] (74.0157 µM)	0.555
CC1CNc2c(cccc2S(=O)(=O)N[C@@H](CCCNC(=N)N)C(=O)N2CC[C@@H](C)C[C@@H]2C(=O)O)C1 (some centres undefined) [Argatroban] (39.3202 µM)	0.487
COc1cccc2c1C(=O)c1c(O)c3c(c(O)c1C2=O)C[C@@](O)(C(C)=O)C[C@@H]3O[C@H]1C[C@H](N)[C@H](O)[C@H](C)O1 [Daunorubicin HCl] (37.9123 µM)	0.596
CC(=O)O[C@@]12CO[C@@H]1C[C@H](O)[C@@]1(C)C(=O)[C@H](O)C3=C(C)[C@@H](OC(=O)[C@H](O)[C@@H](NC(=O)OC(C)(C)C)c4ccccc4)C[C@@](O)([C@@H](OC(=O)c4ccccc4)[C@H]21)C3(C)C [Docetaxil] (24.7555 µM)	0.507
NC(=O)c1ncn([C@@H]2O[C@H](CO)[C@@H](O)[C@H]2O)n1 [Ribavirin] (81.8972 µM)	0.481
C[C@]12CC[C@@H]3c4ccc(O)cc4C[C@@H](CCCCCCCCC[S+]([O-])CCCC(F)(F)C(F)(F)F)[C@H]3[C@@H]1CC[C@@H]2O (some centres undefined) [Fulvestrant] (32.9606 µM)	0.458
CCN1CCCC1CNC(=O)c1cc(S(=O)(=O)CC)c(N)cc1OC (centres undefined) [Amisulpride] (54.1272 µM)	0.471
